# Measured values reported in PubChem BioAssay AID602261 (Sanford-Burnham Center for Chemical Genomics, 2012).
# Out of some 360,000 compounds screened, about 2,400 (0.67%) were called active. For the sample, actives were picked, then their nearest neighbours and some compounds at random. A number with no mark means an inactive call.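 Rule for the calls: active = compounds whose normalised, plate-corrected inhibition of enzyme fluorescence in the single-dose primary screen is 50% or more; inactive = the rest.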
# Target: Fatty acid synthase (Homo sapiens) (UniProt P49327)
# Experiment: inhibition of human FAS-TE enzyme activity – biochemical, fluorescence intensity, uHTS, primary screen (AID 602261);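 note: 0% = DMSO with enzyme and 100% = substrate without enzyme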
# Conditions: recombinant FAS-TE, OMFH fluorogenic substrate, fluorescence endpoint; at 15 µM; stronger effect = higher value
# Sequence of Fatty acid synthase (Homo sapiens) (P49327 whole entry, looked up): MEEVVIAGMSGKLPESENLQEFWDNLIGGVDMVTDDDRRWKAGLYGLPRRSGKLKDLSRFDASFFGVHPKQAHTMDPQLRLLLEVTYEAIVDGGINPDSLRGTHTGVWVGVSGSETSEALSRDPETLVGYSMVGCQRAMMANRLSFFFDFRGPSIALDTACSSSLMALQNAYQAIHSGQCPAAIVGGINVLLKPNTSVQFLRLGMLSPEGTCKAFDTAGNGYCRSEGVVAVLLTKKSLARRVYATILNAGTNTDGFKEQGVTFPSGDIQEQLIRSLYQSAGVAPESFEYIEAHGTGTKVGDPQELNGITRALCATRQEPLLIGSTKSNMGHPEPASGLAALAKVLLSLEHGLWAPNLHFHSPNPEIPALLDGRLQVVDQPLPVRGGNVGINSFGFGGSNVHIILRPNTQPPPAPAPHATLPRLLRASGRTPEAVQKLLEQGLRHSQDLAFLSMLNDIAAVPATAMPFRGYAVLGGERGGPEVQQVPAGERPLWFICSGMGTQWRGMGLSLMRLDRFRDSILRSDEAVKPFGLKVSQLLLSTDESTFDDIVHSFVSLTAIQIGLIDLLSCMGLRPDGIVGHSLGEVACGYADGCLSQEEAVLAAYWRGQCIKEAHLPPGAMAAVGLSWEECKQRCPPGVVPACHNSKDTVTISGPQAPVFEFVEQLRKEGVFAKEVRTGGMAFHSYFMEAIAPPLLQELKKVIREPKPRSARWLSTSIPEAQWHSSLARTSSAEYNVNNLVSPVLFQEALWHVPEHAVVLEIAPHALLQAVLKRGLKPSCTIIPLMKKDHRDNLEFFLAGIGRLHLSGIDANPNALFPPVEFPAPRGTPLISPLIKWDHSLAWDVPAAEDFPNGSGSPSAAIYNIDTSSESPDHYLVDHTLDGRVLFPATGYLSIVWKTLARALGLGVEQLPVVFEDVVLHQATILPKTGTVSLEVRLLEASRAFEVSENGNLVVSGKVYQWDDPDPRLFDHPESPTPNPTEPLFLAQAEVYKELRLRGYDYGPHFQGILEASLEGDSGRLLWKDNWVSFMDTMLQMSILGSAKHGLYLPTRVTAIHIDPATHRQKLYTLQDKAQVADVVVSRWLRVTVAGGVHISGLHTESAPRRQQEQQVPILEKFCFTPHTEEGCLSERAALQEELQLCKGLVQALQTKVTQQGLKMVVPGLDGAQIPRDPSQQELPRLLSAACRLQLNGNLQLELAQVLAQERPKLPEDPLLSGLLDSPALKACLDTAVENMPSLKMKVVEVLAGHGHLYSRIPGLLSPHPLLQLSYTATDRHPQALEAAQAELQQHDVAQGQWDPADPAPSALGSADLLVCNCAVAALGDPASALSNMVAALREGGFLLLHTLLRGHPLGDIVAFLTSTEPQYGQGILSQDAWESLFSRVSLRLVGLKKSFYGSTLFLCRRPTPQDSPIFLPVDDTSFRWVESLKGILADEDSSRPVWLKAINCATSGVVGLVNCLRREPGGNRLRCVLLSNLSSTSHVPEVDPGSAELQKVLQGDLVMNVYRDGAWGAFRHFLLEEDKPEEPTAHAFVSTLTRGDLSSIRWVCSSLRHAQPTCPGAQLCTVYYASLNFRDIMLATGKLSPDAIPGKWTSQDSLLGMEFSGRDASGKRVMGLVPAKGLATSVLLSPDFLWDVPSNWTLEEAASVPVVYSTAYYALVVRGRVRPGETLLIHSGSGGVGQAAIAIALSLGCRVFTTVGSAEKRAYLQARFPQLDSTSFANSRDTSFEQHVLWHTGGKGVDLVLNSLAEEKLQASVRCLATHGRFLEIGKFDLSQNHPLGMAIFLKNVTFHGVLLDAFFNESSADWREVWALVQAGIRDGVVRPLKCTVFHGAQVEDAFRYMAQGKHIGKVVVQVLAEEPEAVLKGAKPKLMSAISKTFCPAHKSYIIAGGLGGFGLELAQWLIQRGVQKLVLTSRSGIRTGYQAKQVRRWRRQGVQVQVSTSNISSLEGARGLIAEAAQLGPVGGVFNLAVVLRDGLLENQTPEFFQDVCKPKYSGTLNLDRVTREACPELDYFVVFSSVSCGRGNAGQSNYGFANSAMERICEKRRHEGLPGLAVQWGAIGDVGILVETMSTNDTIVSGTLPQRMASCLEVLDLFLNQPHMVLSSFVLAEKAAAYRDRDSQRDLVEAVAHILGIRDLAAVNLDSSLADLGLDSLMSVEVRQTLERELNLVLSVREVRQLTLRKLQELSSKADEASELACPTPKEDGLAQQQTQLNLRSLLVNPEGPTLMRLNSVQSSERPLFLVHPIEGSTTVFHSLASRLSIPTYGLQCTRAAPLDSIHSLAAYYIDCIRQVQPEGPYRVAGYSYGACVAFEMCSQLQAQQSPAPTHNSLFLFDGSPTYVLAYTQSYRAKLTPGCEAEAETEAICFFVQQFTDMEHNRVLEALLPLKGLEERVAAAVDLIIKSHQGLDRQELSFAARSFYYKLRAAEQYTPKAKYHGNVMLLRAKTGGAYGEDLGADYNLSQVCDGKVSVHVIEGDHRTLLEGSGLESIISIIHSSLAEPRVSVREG
row,Compound,inhibition
1,COC(=O)[C@]1(CC(C)C)N[C@H](c2ccc(SC3CCCCC3)cc2)[C@@H]2C(=O)N(C)C(=O)[C@@H]21,22.5%
2,Brc1ccccc1/C=N/Nc1nc2ccccc2o1,-4.3%
3,Cc1ccc(C)c(S(=O)(=O)Nc2cccc(-n3cnnn3)c2)c1,4.5%
4,COc1ccc([N+](=O)[O-])cc1NC(=O)COC(=O)/C=C/c1ccco1,71.2% (active)
5,COc1ccc(S(=O)(=O)N2CCOCC2)cc1NC(=O)c1ccc(OCC(C)C)c(OC)c1,27.8%
6,COC1C(CO)OC(n2cnc3c(=S)nc(N)[nH]c32)C1O (configuration not stated),-3.8%
7,CC1CCN(S(=O)(=O)c2ccc(NC(=O)C3CC(=O)N(c4ccccc4)C3)cc2)CC1 (configuration not stated),4.6%
8,CCCCOC(=O)NCN1C(=O)C2C3C=CC(C3)C2C1=O (configuration not stated),-2.4%
9,COc1ccc(-c2csc3ncnc(Oc4ccc5c(C)cc(=O)oc5c4)c23)cc1,-2.5%
10,O=C(O)CCS(=O)(=O)c1ccc(-c2ccccc2)cc1,-1.5%
11,CCOC(=O)N1CCN(S(=O)(=O)N2CCCC(C(=O)NCCCN3CCC(C)CC3)C2)CC1 (configuration not stated),-9%
12,C/C(=N\NC(=O)c1cccnc1)c1ccc(-n2ccnc2)cc1,-10.3%
13,CCOC(=O)c1cc(-c2ccc(F)cc2)n(CC(=O)NCc2ccccn2)c1C,-7.6%
14,COC(=O)c1cccc(N2C(=O)C3C4C=CC(CC4)C3C2=O)c1 (configuration not stated),-6.4%
15,Cc1cccc(N2CCN(C(=O)c3cc4c(=O)[nH]c5ccccc5c4n3C)CC2)c1C,5%
16,COc1ccc(-c2nnc(SC(C)C(=O)NC3CC3)o2)cc1 (configuration not stated),-5.6%
17,Cc1sc2nc(-c3ccccc3F)oc(=O)c2c1C,54.7% (active)
18,CC(=O)c1ccc(S(=O)(=O)N2CCC3(CC2)OCCO3)cc1,-3.8%
19,CC[C@@]12C(=O)N(c3ccccc3)C(=O)N1[C@H](c1ccc(Br)cc1)[C@@H]1C(=O)N(C(C)(C)C)C(=O)[C@@H]12,13.2%
20,Cc1ccc(NC2(C#N)C(=O)Nc3ccccc32)cc1 (configuration not stated),-3.6%
21,COc1ccc(NS(=O)(=O)c2ccc(N3CCN(CCO)CC3)c([N+](=O)[O-])c2)cc1,-6.1%
22,O=C(NC1CCCCC1)C1CC(=O)N(CCc2ccccc2)C1 (configuration not stated),-6.1%
23,CCOC1=C2CN(S(=O)(=O)c3ccc(C)cc3)[C@H](c3cccs3)C[C@H]2[C@H]2C(=O)N(c3ccccc3)C(=O)[C@H]2C1,58% (active)
24,O=C(COC(=O)Cc1ccc([N+](=O)[O-])cc1)NC1CCCCCC1,22.7%
25,COc1cccc(-c2sc3ccc(OC)cc3c2-c2ccc(OCCN3CCCCC3)cc2)c1,15.5%
26,COc1ccc(NS(=O)(=O)c2cc(NC(=O)/C=C/c3cc(OC)c(OC)c(OC)c3)ccc2N2CCCCC2)cc1,50.6% (active)
27,CC(=O)Nc1ccc(N2C(=O)C3C4CC(=O)C(c5ccccc54)C3C2=O)cc1 (configuration not stated),-10%
